Assay [1] is described as follows: qHTS assay to identify small molecule antagonists of the sonic hedgehog signaling (Shh) pathway (AID 1259369; calls by dose curve; also: nearly all actives have a fitted effect of over 45% in size). The method in brief:
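Screening used 3T3Gli1-Luc cells at 2,000 per well, compounds delivered in DMSO, and conditioned medium as agonist stimulus; plates incubated 24hr at 37 C and 5% CO2 before a 30min luciferase step.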
On the technique in general: In qHTS, concentration-response curves come from the screen itself.

A short description of assay [2]: qHTS assay to identify small molecule agonists of the androgen receptor (AR) signaling pathway in the presence of an antagonist - cell viability counter screen (AID 1259379).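 Also: MDA-kb2 human breast cancer cells carrying an MMTV luciferase reporter; series mostly up to about 92 µM; nearly all actives have a fitted effect of over 25% in size.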 The gist of the method:
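In MDA-kb2 cells (human breast carcinoma, MMTV-luciferase), compounds at 15 concentrations plus 3.0uM nilutamide; 16 hr, 37C, 0% CO2; CellTiter-Fluor fluorescence read for viability.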

The nature of assay [3]: qHTS assay to identify small molecule agonists or antagonists of the thyroid stimulating hormone receptor (TSHR) signaling pathway - wild type cell line counter screen (AID 1259384; calls by dose curve). The gist of the method:
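Wild-type HEK293 cells were plated 18 h at 37 C/5% CO2, pin-dosed with compound plus Ro20-1724 medium, held 30 min at room temperature, then given cAMP-d2 and anti-cAMP-cryptate; fluorescence was read after 1 h. Fifteen concentrations, triplicate.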

Assay [4] concerns the target Thyrotropin receptor (Homo sapiens) (UniProt P16473). The assay is described as follows: qHTS assay to identify small molecule antagonists of the thyroid stimulating hormone receptor (TSHR) signaling pathway (AID 1259385; calls by dose curve; also: nearly all actives have a fitted effect of over 20% in size). The gist of the method: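 TSHR-HEK293 cells were plated and held 18 h at 37C/5% CO2, then given compound plus Ro20-1724 and stimulated with TSH at 1.5 ng/mL final. After 30 min at room temperature, cAMP was detected with cAMP-d2/anti-cAMP-cryptate (1 h) by fluorescence.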

Assay [5] in a line: qHTS assay to identify small molecule agonists of the estrogen receptor alpha (ER-alpha) signaling pathway in the presence of an antagonist - cell viability counter screen (AID 1259386).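 Also: series mostly up to about 92 µM; cells exposed to compounds for 22 h at 37 °C before the viability read; nearly all actives have a fitted effect of over 30% in size.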 The gist of the method:
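Fluorescent CellTiter-Fluor viability signal from VM7Luc4E2 cells, with the reagent added during the final hour of a 22hr compound exposure at 37C in the presence of 10.0nM ICI-182,780.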

Assay [6] can be described thus: qHTS assay to identify small molecule antagonists of the progesterone receptor (PR) signaling pathway - cell viability counter screen (AID 1346798). Also: series mostly up to about 92 µM; nearly all actives have a fitted effect of over 50% in size. The gist of the method:
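Cytotoxicity read as CellTiter-Glo luminescence (30 min, room temperature) in the same wells as the beta-lactamase readout. HEK293T PR-UAS-bla cells in charcoal-stripped 2% FBS received compound and R5020, then 16 h at 37C, 5% CO2.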

Assay [7] in a line: qHTS assay to identify small molecule agonists of the progesterone receptor (PR) signaling pathway - cell viability counter screen (AID 1346799; calls by dose curve; also: nearly all actives have a fitted effect of over 45% in size). The gist of the method:
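Cytotoxicity measured by CellTiter-Glo luminescence (30 min, RT) in the same wells as the PR beta-lactamase agonist read. Those HEK293T cells had 16 h compound treatment at 37 C in 2% charcoal-stripped FBS medium.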

Assay [8] can be described thus: qHTS assay to identify small molecule antagonists of the TGF-beta/Smad signaling pathway - cell viability counter screen (AID 1346824). Also: nearly all actives have a fitted effect of over 50% in size. The method in brief: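 SBE-bla HEK 293T cells were plated overnight at 37 C, then given compounds in DMSO plus TGF-beta1 (added as 0.25 ng/mL solution) for 5 hr. After the bla read, CellTiter-Glo was added to the same wells and luminescence read after 30 min at room temperature.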

Assay [9] is described as follows: qHTS assay to identify small molecule agonists of the TGF-beta/Smad signaling pathway - cell viability counter screen (AID 1346829). Also: top concentration of the series differs between compounds; nearly all actives have a fitted effect of over 45% in size. The gist of the method: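 After overnight seating at 37 C and 5% CO2, reporter cells got compounds for 5 hr and FRET substrate for 2 hr; cell viability then came from CellTiter-Glo luminescence.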
The nature of assay [10]: qHTS assay to identify small molecule agonists of the TGF-beta/Smad signaling pathway (AID 1346859; active = well fitted activation curve with a large enough effect in the signal ratio in the repeat runs, not every such curve was filed as active; the % refers to the signal ratio; also: series mostly up to about 77 µM). The method in brief:
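Fluorescence (ex 405 nm; em 460 and 530 nm) was read 2 h after LiveBLAzer FRET substrate at RT. The preceding compound treatment of overnight-plated SBE-bla HEK293T cells lasted 5 h at 37 C.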

Assay [11] has as its target Estrogen receptor beta (Homo sapiens) (UniProt Q92731). The assay is described as follows: qHTS assay to identify small molecule agonists of the estrogen receptor beta (ER-beta) signaling pathway (AID 1259377; active = well fitted activation curve with a large enough effect in the signal ratio in the repeat runs, not every such curve was filed as active; the % refers to the signal ratio). The method in brief: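 Ratiometric beta-lactamase FRET read-out came after 2 h substrate loading at room temperature. It followed 16 h compound treatment at 37C of GripTite HEK293T cells carrying a UAS-bla reporter, plated in 2% charcoal-stripped FBS medium.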

The target is the same in assay [12]. The assay is described as follows: qHTS assay to identify small molecule antagonists of the estrogen receptor beta (ER-beta) signaling pathway (AID 1259378; active = well fitted inhibition curve with a large enough effect in the signal ratio in the repeat runs, not every such curve was filed as active; the % refers to the signal ratio). The gist of the method:
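ER-beta-UAS-bla HEK293T (GripTite) cells in 2% charcoal-stripped FBS medium were preincubated 6 hr at 37C, dosed with compound, then stimulated with 1 nM E2 (final) for 16 hr; beta-lactamase reporter read by B/G FRET fluorescence after 2 hr substrate loading.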

The target in assay [13] is Androgen receptor (Homo sapiens) (UniProt P10275). The assay is described as follows: qHTS assay to identify small molecule agonists of the androgen receptor (AR) signaling pathway in the presence of an antagonist (AID 1259381; calls by dose curve; also: nearly all actives have a fitted effect of over 15% in size). The method in brief:
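Here, 15-concentration compound series were pin-transferred onto MDA-kb2 MMTV-luciferase cells already dosed with nilutamide (3.0uM final). After 16hr at 37C, ONE-Glo was added and luminescence read 30min later at room temperature.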

Assay [14] in a line: qHTS assay to identify small molecule antagonists of the estrogen receptor beta (ER-beta) signaling pathway - cell viability counter screen (AID 1259382). Also: series mostly up to about 92 µM; nearly all actives have a fitted effect of over 55% in size. The method in brief: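 Tox21 10K library tested in qHTS format on ER-beta-bla HEK293T cells stimulated with 1nM E2; 16 hr treatment at 37C. Same-well CellTiter-Glo luminescence served as the cell viability measure.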
Assay [15] deals with Estrogen receptor (Homo sapiens) (UniProt P03372). The assay is described as follows: qHTS assay to identify small molecule agonists of the estrogen receptor alpha (ER-alpha) signaling pathway in the presence of an antagonist (AID 1259383; calls by dose curve; also: top concentration of the series differs between compounds; nearly all actives have a fitted effect of over 15% in size). The method in brief:
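In VM7Luc4E2 cells, 4,000 per well, compounds at 15 concentrations were co-incubated 22hr at 37C with 10.0nM final ICI-182,780. Luminescence from the stably transfected 4×ERE-luciferase reporter was recorded 30min after ONE-Glo addition.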

Assay [16] addresses Progesterone receptor (Homo sapiens) (UniProt P06401). The assay is described as follows: qHTS assay to identify small molecule agonists of the progesterone receptor (PR) signaling pathway (AID 1346784; calls by dose curve; also: nearly all actives have a fitted effect of over 30% in size; also: potency is read from the fitted curve at half-maximal effect). The method in brief: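 Agonist qHTS: compounds pinned onto 3,000 PR-UAS-bla HEK 293T cells per well in charcoal-stripped serum medium, 16hr at 37C, then beta-lactamase activity measured by LiveBLAzer FRET fluorescence after 2 hours at room temperature.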

Assay [17] has the same target. Nature of the assay: qHTS assay to identify small molecule antagonists of the progesterone receptor (PR) signaling pathway (AID 1346795; active = well fitted inhibition curve with a large enough effect in the signal ratio in the repeat runs, not every such curve was filed as active; the % refers to the signal ratio). The gist of the method:
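Antagonist mode with agonist R5020 at 1 nM final and 16 hr incubation at 37C. Reporter was beta-lactamase driven by UAS in HEK293T (PR-UAS-bla), 2% charcoal-stripped serum; signal from LiveBLAzer FRET substrate, 2 hr at room temperature.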

Assay [18] addresses Thyrotropin-releasing hormone receptor (Homo sapiens) (UniProt P34981). Nature of the assay: qHTS assay to identify small molecule antagonists of the thyrotropin-releasing hormone receptor (TRHR) signaling pathway (AID 1346877; active = well fitted inhibition curve with a large enough effect in the repeat runs, not every such curve was filed as active; also: series mostly up to about 51 µM). The method in brief:
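In this cell-based calcium flux format, HEK293 cells expressing TRHR received test compound for 5 min before the agonist TRH (1 nM final). Dye loading lasted 2 h at 37 °C.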

Assay [19] shares this target. The assay is described as follows: qHTS assay to identify small molecule agonists of the thyrotropin-releasing hormone receptor (TRHR) signaling pathway (AID 1346891; calls by dose curve; also: series mostly up to about 58 µM). The gist of the method:
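Agonist-mode intracellular calcium readout: kinetic fluorescence over 3 min at 1 s intervals after compound addition to TRHR-HEK293 cells (18 h seeded, 2 h dye-loaded at 37 C). Fifteen concentrations, triplicates.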

A short description of assay [20]: qHTS assay to identify small molecule agonists of the estrogen receptor beta (ER-beta) signaling pathway - cell viability counter screen (AID 1259380). Also: nearly all actives have a fitted effect of over 30% in size. The method in brief:
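Viability of ER-beta-UAS-bla HEK293T cells was determined by CellTiter-Glo luminescence following 16 hr treatment with test compounds at 37C.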

Records with an inconclusive call do not appear. More than one record can exist for a structure, and the calls need not agree. Calls of active or inactive are those of the source. Unless noted, calls follow the shape of the dose curve; as a rule, active = well fitted curve in the direction sought with a large enough effect in the repeat runs; inconclusive = weak or mixed curves; inactive = no such curve, though single readings can be large; an effect the other way counts as inactive or inconclusive.

Chain of Progesterone receptor (Homo sapiens) (P06401 whole entry, looked up): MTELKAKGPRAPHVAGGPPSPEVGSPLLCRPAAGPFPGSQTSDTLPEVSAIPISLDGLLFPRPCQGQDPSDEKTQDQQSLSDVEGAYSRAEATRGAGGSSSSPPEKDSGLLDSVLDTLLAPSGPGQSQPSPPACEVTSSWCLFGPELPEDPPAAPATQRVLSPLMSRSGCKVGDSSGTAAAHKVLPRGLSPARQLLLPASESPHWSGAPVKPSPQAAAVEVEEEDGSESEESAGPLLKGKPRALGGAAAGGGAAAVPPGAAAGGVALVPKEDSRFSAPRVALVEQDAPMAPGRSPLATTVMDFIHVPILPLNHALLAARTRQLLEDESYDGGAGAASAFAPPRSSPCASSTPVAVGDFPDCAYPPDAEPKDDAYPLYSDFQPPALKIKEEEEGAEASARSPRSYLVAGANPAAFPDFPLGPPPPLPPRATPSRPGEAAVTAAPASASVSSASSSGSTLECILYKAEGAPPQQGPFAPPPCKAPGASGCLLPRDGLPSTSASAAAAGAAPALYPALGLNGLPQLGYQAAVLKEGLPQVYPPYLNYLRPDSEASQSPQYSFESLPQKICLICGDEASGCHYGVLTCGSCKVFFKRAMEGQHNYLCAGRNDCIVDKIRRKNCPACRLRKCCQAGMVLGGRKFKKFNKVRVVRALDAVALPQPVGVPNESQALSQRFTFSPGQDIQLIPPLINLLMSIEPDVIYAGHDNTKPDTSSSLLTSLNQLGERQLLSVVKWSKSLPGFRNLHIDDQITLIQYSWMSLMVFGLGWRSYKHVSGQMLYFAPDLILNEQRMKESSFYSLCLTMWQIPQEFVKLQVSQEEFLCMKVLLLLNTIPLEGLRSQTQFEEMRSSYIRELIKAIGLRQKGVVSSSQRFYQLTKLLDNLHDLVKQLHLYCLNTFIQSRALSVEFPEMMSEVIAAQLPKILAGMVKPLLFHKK
Chain of Thyrotropin-releasing hormone receptor (Homo sapiens) (P34981 whole entry, looked up): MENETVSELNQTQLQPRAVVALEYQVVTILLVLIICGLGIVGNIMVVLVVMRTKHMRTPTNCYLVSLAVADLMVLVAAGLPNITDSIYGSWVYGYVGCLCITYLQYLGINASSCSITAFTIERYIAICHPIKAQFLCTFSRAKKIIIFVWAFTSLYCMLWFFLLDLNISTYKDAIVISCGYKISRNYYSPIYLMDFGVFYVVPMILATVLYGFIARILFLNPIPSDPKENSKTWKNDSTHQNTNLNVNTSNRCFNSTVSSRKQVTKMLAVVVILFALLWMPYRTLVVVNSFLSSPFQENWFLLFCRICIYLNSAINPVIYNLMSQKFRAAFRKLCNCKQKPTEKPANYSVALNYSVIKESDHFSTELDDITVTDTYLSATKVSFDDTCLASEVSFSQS
Chain of Estrogen receptor beta (Homo sapiens) (Q92731 whole entry, looked up): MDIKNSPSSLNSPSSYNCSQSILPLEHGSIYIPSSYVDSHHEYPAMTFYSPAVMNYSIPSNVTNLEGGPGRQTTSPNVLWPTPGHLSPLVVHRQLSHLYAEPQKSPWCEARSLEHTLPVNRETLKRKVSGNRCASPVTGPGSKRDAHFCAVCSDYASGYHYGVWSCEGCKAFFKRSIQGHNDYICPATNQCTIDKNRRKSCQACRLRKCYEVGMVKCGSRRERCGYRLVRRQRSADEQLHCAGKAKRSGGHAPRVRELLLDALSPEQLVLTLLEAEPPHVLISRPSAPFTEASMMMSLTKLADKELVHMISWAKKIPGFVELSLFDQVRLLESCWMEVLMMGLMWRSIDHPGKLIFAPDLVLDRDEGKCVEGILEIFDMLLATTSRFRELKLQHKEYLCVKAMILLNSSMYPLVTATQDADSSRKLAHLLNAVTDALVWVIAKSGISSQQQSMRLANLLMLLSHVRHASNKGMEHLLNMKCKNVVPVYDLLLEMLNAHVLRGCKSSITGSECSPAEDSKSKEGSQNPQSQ
Chain of Estrogen receptor (Homo sapiens) (P03372 whole entry, looked up): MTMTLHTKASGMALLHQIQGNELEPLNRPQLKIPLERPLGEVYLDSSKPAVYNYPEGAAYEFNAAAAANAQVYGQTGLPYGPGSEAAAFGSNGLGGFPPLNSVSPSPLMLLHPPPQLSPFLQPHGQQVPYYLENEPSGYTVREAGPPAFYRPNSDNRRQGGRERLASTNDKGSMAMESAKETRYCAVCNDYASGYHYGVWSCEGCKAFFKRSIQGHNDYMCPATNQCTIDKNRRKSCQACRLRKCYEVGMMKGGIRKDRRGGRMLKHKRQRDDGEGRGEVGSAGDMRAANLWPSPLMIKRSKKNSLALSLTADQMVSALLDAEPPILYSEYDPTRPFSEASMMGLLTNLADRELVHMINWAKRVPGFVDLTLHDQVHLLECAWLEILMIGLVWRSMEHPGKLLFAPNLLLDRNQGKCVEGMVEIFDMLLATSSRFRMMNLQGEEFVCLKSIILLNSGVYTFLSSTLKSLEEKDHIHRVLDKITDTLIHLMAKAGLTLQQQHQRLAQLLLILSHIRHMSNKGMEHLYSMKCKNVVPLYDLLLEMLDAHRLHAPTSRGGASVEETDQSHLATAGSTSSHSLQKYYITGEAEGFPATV
Chain of Androgen receptor (Homo sapiens) (P10275 whole entry, looked up): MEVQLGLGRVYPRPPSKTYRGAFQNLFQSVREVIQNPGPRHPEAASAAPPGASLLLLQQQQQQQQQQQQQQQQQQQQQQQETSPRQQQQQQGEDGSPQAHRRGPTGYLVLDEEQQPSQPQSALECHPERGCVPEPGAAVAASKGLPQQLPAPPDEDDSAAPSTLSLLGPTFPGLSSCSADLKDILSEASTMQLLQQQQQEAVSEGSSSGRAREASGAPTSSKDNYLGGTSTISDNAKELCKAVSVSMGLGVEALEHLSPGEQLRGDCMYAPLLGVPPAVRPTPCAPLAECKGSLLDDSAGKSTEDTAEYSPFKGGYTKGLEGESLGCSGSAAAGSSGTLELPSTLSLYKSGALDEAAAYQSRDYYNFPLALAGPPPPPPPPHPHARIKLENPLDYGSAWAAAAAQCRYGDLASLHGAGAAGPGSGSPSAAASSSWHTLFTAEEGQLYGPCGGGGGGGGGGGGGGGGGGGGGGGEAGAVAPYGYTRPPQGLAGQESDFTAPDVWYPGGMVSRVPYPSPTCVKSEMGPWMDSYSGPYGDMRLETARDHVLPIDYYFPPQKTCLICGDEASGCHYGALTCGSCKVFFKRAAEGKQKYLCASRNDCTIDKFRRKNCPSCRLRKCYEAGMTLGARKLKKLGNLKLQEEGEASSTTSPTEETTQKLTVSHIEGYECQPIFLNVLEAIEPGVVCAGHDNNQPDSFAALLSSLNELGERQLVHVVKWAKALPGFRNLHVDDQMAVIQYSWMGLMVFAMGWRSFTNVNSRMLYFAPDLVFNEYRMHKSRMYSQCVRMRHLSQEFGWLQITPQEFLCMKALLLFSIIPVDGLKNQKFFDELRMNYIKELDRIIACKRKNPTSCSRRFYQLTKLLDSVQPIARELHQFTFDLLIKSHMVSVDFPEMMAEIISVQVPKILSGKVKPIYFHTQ
Chain of Thyrotropin receptor (Homo sapiens) (P16473 whole entry, looked up): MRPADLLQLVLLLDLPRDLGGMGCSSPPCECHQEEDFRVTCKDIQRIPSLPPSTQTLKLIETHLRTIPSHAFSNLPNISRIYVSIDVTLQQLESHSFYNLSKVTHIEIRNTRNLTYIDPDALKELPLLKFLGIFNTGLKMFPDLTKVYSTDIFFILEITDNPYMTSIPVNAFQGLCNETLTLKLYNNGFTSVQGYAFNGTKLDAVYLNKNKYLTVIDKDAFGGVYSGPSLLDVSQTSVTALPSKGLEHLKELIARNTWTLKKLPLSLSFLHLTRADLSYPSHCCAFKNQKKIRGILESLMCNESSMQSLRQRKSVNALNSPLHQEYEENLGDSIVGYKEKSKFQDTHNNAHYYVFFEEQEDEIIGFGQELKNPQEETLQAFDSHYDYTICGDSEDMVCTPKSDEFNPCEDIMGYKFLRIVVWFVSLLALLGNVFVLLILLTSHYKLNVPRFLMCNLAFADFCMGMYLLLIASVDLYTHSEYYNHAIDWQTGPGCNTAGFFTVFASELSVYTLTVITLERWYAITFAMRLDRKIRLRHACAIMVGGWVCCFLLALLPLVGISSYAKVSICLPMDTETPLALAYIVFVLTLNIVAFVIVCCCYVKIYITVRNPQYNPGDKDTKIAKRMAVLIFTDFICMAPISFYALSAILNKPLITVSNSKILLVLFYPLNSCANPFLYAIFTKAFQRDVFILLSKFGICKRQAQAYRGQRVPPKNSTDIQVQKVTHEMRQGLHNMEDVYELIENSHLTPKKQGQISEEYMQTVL

Consider `O=NO`, for which the Potency result in assay [1], in assay [2], in assay [5], in assay [6], in assay [7] and in [9] was “inactive” in each case. Besides, the compound was called inactive in [3], in assay [4], in [8] and in [10].
With `Cc1cc(=O)n(-c2ccccc2)n1C`, the Potency result in assay [1], in assay [12], in assay [2], in assay [13], in assay [14] and in assay [15] was “inactive” throughout. In addition, the Potency entry in assay [5], in assay [16], in [6], in [7] and in [9] was “inactive” in each case. The outcome in [11], in [17], in assay [8], in assay [10], in [18] and in [19] was inactive.
Take `NS(=O)(=O)c1cc(C(=O)O)c(NCc2ccco2)cc1Cl`: the Potency entry in assay [1], in [2], in [20], in assay [14], in [15] and in assay [5] was “inactive” throughout. Also, the Potency result in assay [16], in assay [6], in assay [7] and in [9] was “inactive” each time. Besides, the compound was classed as inactive in assay [3], in assay [4], in [17], in assay [8], in assay [10] and in assay [18]. Also, the compound was called inactive in assay [19].
For the compound `Cc1noc(NS(=O)(=O)c2ccc(N)cc2)c1C`, the Potency result in [1], in assay [12], in assay [2], in assay [20], in [14] and in [15] was “inactive” in each case. Further, the Potency entry in [5], in assay [16], in [6], in assay [7] and in assay [9] was “inactive” throughout. In addition, the call in assay [11], in assay [3], in assay [4], in assay [17], in assay [10] and in assay [18] was inactive. Besides, in assay [19], the outcome was inactive.
On to `O=S(=O)(O)NC1CCCCC1`, for which the Potency result in assay [1], in [2], in [20], in assay [5], in [6] and in assay [7] was “inactive” in each case. Moreover, the Potency entry in assay [9] is “inactive”. Also, the result in [3], in [4], in assay [17], in assay [8] and in [10] was inactive. Further, the Potency in assay [16] was 4.12 µM (active) and inactive.
On to `Cc1ccc(C)c(OCCCC(C)(C)C(=O)O)c1`, for which the outcome in [11], in assay [3], in assay [4], in assay [17], in assay [8] and in [10] was inactive. For the same compound, the Potency entry in [12], in assay [2], in [20], in assay [13], in [15] and in [5] was “inactive” throughout. The Potency result in assay [16], in assay [6], in [7] and in assay [9] was “inactive” in each case.
With `O=c1cc[nH]c(=S)[nH]1`, the Potency entry in [1], in assay [12], in assay [2], in assay [15], in [5] and in assay [16] was “inactive” in each case. For the same compound, the Potency entry in assay [6], in assay [7] and in [9] was “inactive” each time. The compound was classed as inactive in assay [11], in assay [3], in assay [4], in assay [17], in assay [8] and in assay [10]. The compound was classed as inactive in [18] and in [19].
As to `Cc1ccc(S(=O)(=O)NC(=O)NN2CCCCCC2)cc1`, the compound was called inactive in [11], in [3], in [4], in [17], in [8] and in [10]. Besides, the call in [18] and in assay [19] was inactive. Further, the Potency entry in assay [12], in assay [2], in assay [20], in [14], in assay [15] and in assay [5] was “inactive” in each case. Moreover, the Potency entry in assay [16], in assay [6], in assay [7] and in [9] was “inactive” in each case.
